Experimental data reported in PubChem BioAssay (NCATS).
Where “and” joins values, the source holds several entries; their conditions need not be identical. Equal entries are not always repeated. Results filed as inconclusive are left out. Calls of active or inactive are those of the source. Calls come from the whole dose curve; as a rule, active = well fitted activation curve with a large enough effect; inconclusive = small, poorly fitted or top-dose-only effect; inactive = no such curve, though single readings can be large or run the other way. Residues, ends and D or L forms follow the SMILES beside them.

target: Cellular tumor antigen p53 (Homo sapiens) (UniProt P04637); assay: Primary qHTS for small molecule compounds that upregulate eGFP-tagged delta133p53alpha (in N-terminal) cells. (AID 2060322); conditions: NCI-H358 eGFP-delta133p53alpha fluorescence, 24 h; activation: hits give high values; note: nearly all actives have a fitted effect of over 75% in size;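 for activation: cells pre-induced with doxycycline then dosed without doxycycline; series mostly up to about 56 µM; 0% = DMSO vehicle and 100% = reference activator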
Sequence (P04637 whole entry, looked up): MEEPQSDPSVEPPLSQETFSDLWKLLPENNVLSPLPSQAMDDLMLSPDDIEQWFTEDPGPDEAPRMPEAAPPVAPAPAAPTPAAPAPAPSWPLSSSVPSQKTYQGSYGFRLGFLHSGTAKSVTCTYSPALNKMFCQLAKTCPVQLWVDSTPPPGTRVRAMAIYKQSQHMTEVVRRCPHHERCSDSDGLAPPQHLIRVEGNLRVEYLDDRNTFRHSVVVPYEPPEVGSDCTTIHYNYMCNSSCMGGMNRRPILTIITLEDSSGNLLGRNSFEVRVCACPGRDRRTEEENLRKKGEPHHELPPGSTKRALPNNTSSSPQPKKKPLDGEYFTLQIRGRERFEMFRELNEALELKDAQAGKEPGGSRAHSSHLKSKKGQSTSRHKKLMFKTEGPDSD
Text: Assay Development and Screening Technology
National Center for Advancing Translational Sciences (NCATS),
National Institute of Health (NIH), Rockville, Maryland
Cellular senescence (CS) is one of the hallmarks of aging and age-related diseases. Senescent cells are characterized by an irreversible growth arrest, an increase in senescence-associated beta-galactosidase (SA-beta-gal) activity and p16INK4a expression, an activation of the DNA damage response pathways, and the emergence of a senescence-associated secretory phenotype (SASP).
Delta133p53alpha, a human/primate-specific p53 protein isoform, delays or inhibits the induction of CS and SASP in various types of human cells, including progeria-derived fibroblasts, primary normal astrocytes, and CD8+ T lymphocytes. Induction of delta133p53alpha with small molecule compounds may provide therapeutic opportunities for inhibition of senescence/SASP-associated pathologies in progeria syndromes, astrocyte-mediated neuroprotection in neurodegenerative diseases, and possibly prevention and treatment of a wider range of senescence- and aging-associated diseases.
Here we report the development and validation of a cell-based quantitative high throughput screening (qHTS) assay in 1,536-well format. This qHTS assay uses the NCI-H358 cell line with doxycycline-inducible expression of enhanced green fluorescent protein (eGFP)-tagged delta133p53alpha, which allows efficient and highly quantitative measurement of the protein levels.
PROTOCOL TABLE (as described by Inglese J, Shamu CE and Guy RK. 2007)
SEQUENCE No. (e.g., 1, 2, 3, etc.); […] (e.g., Cells, Incubation, Reagent, etc.); VALUE; DESCRIPTION.
1; Cells; 4uL; 800 doxycycline treated cells / well in doxycycline-free media, 1536-well black, clear-bottom low base Aurora microplates.
2; Compounds; 23 nL; Kalypsis pin tool (Wako) equipped with 1536-well pin heads, 5-azacytidine positive control.
3; Incubation; 24 hr; 37C, 5% CO2; 95% relative humidity.
4; Aspiration; 1x; BioTek EL406 washer dispenser (Agilent).
5; Fixing; 3.5% paraformaldehyde, BioTek EL406 washer dispenser (Agilent).
6; Washing; 1x PBS; BioTek EL406 washer dispenser (Agilent).
7; Nuclei staining; 1:1000 dilution of Hoechst 33342 (Thermofisher), BioTek EL406 washer dispenser (Agilent).
8; Incubation; 20 min; in the dark at room temperature.
9; Washing; 2x, 1x PBS (ThermoFisher), BioTek EL406 washer dispenser (Agilent).
10; Reagent; 10 uL; 1x PBS per well, sealed with clear adhesive tape.
NOTES (numbers refer to sequence numbers above).
1. NCI-H358 cells expressing eGFP-tagged delta133p53alpha were grown in T75 culture flasks and treated with doxycycline for 24h, at 10 ng/ml for eGFP-D133p53a cells (N-terminal cell) and 100 ng/ml for D133p53a-eGFP cells (C-terminal cells). Cells were trypsinized, counted using a Counted 3 Automated Cell Counter (Thermo Fisher), and diluted to a concentration of 200,000 cells/ml. A Multidrop Combi Reagent Dispenser (ThermoFisher) was used to dispense 800 cells/well in […] of doxycycline-free media, into 1536-well black/clear bottom low base plates (AuroraMicroplates).
2. After plating cells, 23 nl of compound library, DMSO vehicle control or positive control (5-azacytidine) were transferred by Pin Tool (Wako). The plate map layout was the same for each plate: (column 1) non-doxycycline treated cells + DMSO vehicle control; (column 2) doxycycline treated cells + DMSO vehicle control baseline; (column 3) doxycycline treated cells + positive control 57.5 uM final concentration 5-azacytidine; (column 4) doxycycline treated cells + serial dilution of 5-azacytidine, 16-point 1:2 titration spanning 1.8 nM to […] final concentration; (columns 5-48) doxycycline treated cells + titration of library compounds.
3. Cells were incubated at 37 °C, 5 % CO2, 95% RH with breathable metal lid for 24h.
4-10. […] After two washes, 10 ul of 1X PBS (Thermo Fisher) was dispensed to each well. Clear adhesive plate seals (VWR) were applied and plates stored at 4 °C.
11. […]
Potency is the fitted concentration of half-maximal effect.

SMILES	activation	Potency
C[C@H]1CC[C@@]2(OC1)O[C@H]1CC3C4CC[C@H]5C[C@@H](O[C@@H]6O[C@H](CO)[C@H](O[C@@H]7O[C@H](CO)[C@@H](O)[C@H](O[C@@H]8OC[C@@H](O)[C@H](O)[C@H]8O)[C@H]7O[C@@H]7O[C@H](CO)[C@@H](O)[C@H](O)[C@H]7O)[C@H](O)[C@H]6O)[C@H](O)C[C@]5(C)C4=CC(=O)[C@]3(C)[C@H]1[C@@H]2C (stereo not given in full)	6.11% (inactive)	–
OCC1NCC(O)C(O)C1O (stereo not given)	-36.6% (inactive)	–
Nc1ccc2cc3ccc(N)cc3nc2c1	-35.1% (inactive)	–
Cc1nnc(C(=O)NC(C)(C)c2nc(C(=O)NCc3ccc(F)cc3)c(O)c(=O)n2C)o1	12.2% (inactive) and -3.35% (inactive) and -11.5% (inactive)	–
Cc1cc(CS(=O)(=O)c2ccccc2)cc(OCc2ccc(CN3CCC[C@@H]3CO)cc2)c1	3.67% (inactive)	–
C=C1[C@H](n2cnc3c(=O)[nH]c(N)nc32)C[C@H](O)[C@H]1CO	-20.5% (inactive)	–
COc1cc(NC(C)CCCN)c2ncccc2c1 (stereo not given)	–	24.6 µM (active)
Cc1c(CN(C)C(=O)/C=C/c2cnc3c(c2)CCC(=O)N3)oc2ccccc12	8.33% (inactive)	–
COc1ccccc1N1CCN(c2ncnc3n[nH]c(Br)c23)CC1	20.5% (inactive)	–
O=C(O)c1cc(C(F)(F)F)ccc1N1CC[C@H](OCc2ccccn2)C1	-17% (inactive)	–
CC[C@H]1CN(c2nc(N)c(C(N)=O)nc2Cl)CCN1C1CCN(Cc2ccc(Cl)cc2)CC1	3.34% (inactive)	–
C[C@@]12C[C@@]3(O)O[C@@H](O1)[C@]1(COC(=O)c4ccccc4)[C@@H]3C[C@@]12O[C@@H]1O[C@H](CO)[C@@H](O)[C@H](O)[C@@H]1O	35.7% (inactive)	–
CC(C)CCNc1ncccc1C(=O)N1CCN(Cc2ccccc2)CC1	-4.3% (inactive)	–
C[C@H](Nc1ncnc2nc[nH]c12)c1cc2cccc(Cl)c2c(=O)n1-c1ccccc1	7% (inactive)	–
Nc1ccc(C(=O)Nc2ccccc2N)cc1	-7.53% (inactive)	–
CN(C)CCN(Cc1cccs1)c1ccccn1	-15.3% (inactive) and -8.14% (inactive)	–
CC1=CC(=O)[C@H]2C(C)(C)CCC[C@]2(C)[C@@]1(O)CO	-29% (inactive)	–
O=C(O)Cc1ccc(CCNS(=O)(=O)c2ccc(Cl)cc2)cc1	-1.67% (inactive)	–
C=C1CC/C=C(/CO)C(=O)C[C@@H]2[C@@H]1CC2(C)C	7.14% (inactive)	–
OCCC#Cc1nc(-c2ccc(F)cc2)c(-c2ccncc2)n1CCCc1ccccc1	17.2% (inactive)	–

SMILES	activation	Potency
N#Cc1cccc(-c2nc(-c3cccnc3)no2)c1	-3.34% (inactive)	–
O=C(CC1NCCC[C@H]1O)Cn1cnc2cc(Br)c(Cl)cc2c1=O (stereo not given in full)	5.25% (inactive)	–
FC(F)(F)c1ccc(/C=C/c2nc(COc3ccc(CCCCn4ccnn4)cc3)co2)cc1	18.8% (inactive)	–
O=C(O)c1ccnc2cc(C(OCC3CCC(F)(F)CC3)c3ccccc3Cl)[nH]c12 (stereo not given)	5.67% (inactive)	–
Nc1nc2c(ncn2COCCO)c(=O)[nH]1	6.69% (inactive) and 13.1% (inactive)	–
C=C[C@@]1(C)CCC2C(=CCC3[C@]2(C)CCC[C@@]3(C)C(=O)O)C1 (stereo not given in full)	-12.2% (inactive)	–
CC1CCC(=O)CC(SCC(O)C(=O)O)CCC(=O)O1 (stereo not given)	-26% (inactive)	–
C=C1CCC2[C@@](C)(C=O)CCC[C@]2(C)[C@H]1CC/C(C)=C/CO (stereo not given in full)	18.3% (inactive)	–
COC(=O)[C@H](Cc1ccccc1)NC(=O)[C@@H](N)CC(=O)O (H-Asp-Phe-OMe)	-35.6% (inactive) and -14.3% (inactive)	–
O=C1OC(c2ccc(O)cc2)(c2ccc(O)cc2)c2ccccc21	10.7% (inactive)	–
CC(=O)OC1CC(C)C2(CCC3(CC(=O)OC3O)O2)C2(C)CCCC(C)(C)C12 (stereo not given)	22.3% (inactive)	–
CN1C2CC(OC(=O)[C@H](CO)c3ccccc3)CC1C1OC12 (stereo not given in full)	-3.28% (inactive)	–
C[C@@H]1CN(CC(=O)N2CC(C)(C)c3ncc(Cc4ccc(F)cc4)cc32)[C@@H](CN2CCOC[C@H]2C)CN1	-14.4% (inactive)	–
Cc1ccccc1C#Cc1ccc(CCC(=O)O)cc1	4.3% (inactive)	–
O=C(Nc1ccnc(NC(=O)C2CC2)c1)c1c(Cl)cccc1Cl	–	12 µM (active)
O=c1cc(-c2ccccc2)oc2c(O)c(O)ccc12	-43.5% (inactive)	–
Cc1ncc(Cl)cc1NCc1ccc(C(=O)NC(CC2CCCC2)C(=O)NC2CC2)s1 (stereo not given)	3% (inactive)	–
C=CCc1ccc(O[C@@H]2O[C@H](CO[C@@H]3O[C@H](CO)[C@@H](O)[C@H](O)[C@H]3O)[C@@H](O)[C@H](O)[C@H]2O)c(O)c1	-5.34% (inactive)	–
COc1cc2c(Oc3ccc(NC(=O)C4(C(=O)Nc5ccc(F)cc5)CC4)cc3F)ccnc2cc1OCCCN1CCOCC1	–	7.57 µM (active)
C=C1CCC2[C@](C)(CO)CCC[C@@]2(C)[C@@H]1CCC1=CCOC1=O (stereo not given in full)	-7.14% (inactive)	–
